In PubChem BioAssay (NCI):
About 83,000 compounds went through this panel and 20% of them were active in at least one assay; those are over-represented in the sample as a whole.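 Activity criterion: percent growth below 10, measured after cells in 96-well plates were exposed to a single compound concentration for 48 hours.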 A number with no mark means an inactive call. Active and inactive are the calls of the source.

Key:
Assay in all cases: NCI-60 one-dose screen, 48 h (100 = growth as untreated, 0 = no growth, -100 = all killed)
Conditions in all cases: 10 µM unless noted
[1] = tested on: SK-MEL-2 melanoma
[2] = tested on: EKVX NSCLC
[3] = tested on: SN12C renal
[4] = tested on: UO-31 renal
[5] = tested on: TK-10 renal
[6] = tested on: ACHN renal
[7] = tested on: CAKI-1 renal
[8] = tested on: A498 renal
[9] = tested on: CCRF-CEM leukemia
[10] = tested on: MOLT-4 leukemia
[11] = tested on: SR leukemia
[12] = tested on: RPMI-8226 leukemia
[13] = tested on: OVCAR-8 ovarian
[14] = tested on: OVCAR-5 ovarian
[15] = tested on: OVCAR-4 ovarian
[16] = tested on: SK-OV-3 ovarian
[17] = tested on: IGROV1 ovarian
[18] = tested on: OVCAR-3 ovarian
[19] = tested on: HS 578T breast
[20] = tested on: NCI/ADR-RES ovarian

Row | Compound | growth [1] | growth [2] | growth [3] | growth [4] | growth [5] | growth [6] | growth [7] | growth [8] | growth [9] | growth [10] | growth [11] | growth [12] | growth [13] | growth [14] | growth [15] | growth [16] | growth [17] | growth [18] | growth [19] | growth [20]
1 | C#Cc1cccc(NC(=O)Nc2cccc(N=C=S)c2)c1 | 109% [8.25 µM] | 99.7% [8.25 µM] | 97.6% [8.25 µM] | 87.7% [8.25 µM] | 119% [8.25 µM] | 103% [8.25 µM] | 94.7% [8.25 µM] | 85% [8.25 µM] | 96.1% [8.25 µM] | 97.8% [8.25 µM] | 88.9% [8.25 µM] | 99.3% [8.25 µM] | 98.6% [8.25 µM] | 102% [8.25 µM] | 99.6% [8.25 µM] | 120% [8.25 µM] | 98.4% [8.25 µM] | 115% [8.25 µM] | 95.6% [8.25 µM] | 106% [8.25 µM]
2 | O=S(=O)(NCCNc1nccc(-c2c(-c3cccc(F)c3)nc3occn23)n1)c1cccc2ccccc12 | 58.3% | 48.5% | 47.6% | 15.9% | 47.1% | 40.5% | 25% | 37.7% | 43.8% | 26.3% | 41.6% | 21.7% | 58.4% | 116% | 47.8% | 69% | 35.4% | 71.7% | 64.9% | 48.8%
3 | CC[C@H](C)[C@@H]1NC(=O)[C@H](Cc2ccc(O)cc2)N(C)C(=O)[C@H](Cc2ccccc2)NC(=O)CN(C)C(=O)[C@@H]2CCCN2C(=O)[C@@H](Cc2ccccc2)N(C)C(=O)[C@H](CC(C)C)NC1=O | -50.4% (active) | -3.63% (active) | -13.7% (active) | 44.4% | 6.34% (active) | 4.52% (active) | 11.4% | -3.73% (active) | -7.96% (active) | 2.71% (active) | 4.5% (active) | -33.3% (active) | 5.34% (active) | -7.89% (active) | -4.8% (active) | 4.76% (active) | -8.42% (active) | -10.7% (active) | -12% (active) | 70.7%
4 | Cc1ccc2nc3c(cc2c1)CSc1nnc(-c2ccc[nH]c2=S)n1N3 | 100% | 102% | 92.8% | 64.3% | 105% | 97.4% | 78.7% | 101% | 104% | 91.9% | 83.3% | 99.5% | 100% | 99.5% | 109% | 88.8% | 82.7% | 99.5% | 96.3% | 93.4%
5 | CC(C)(C)OC(=O)N1C/C(=C\c2ccoc2)C(=O)/C(=C/c2ccoc2)C1 | 96.4% | 102% | 97.8% | 74.2% | 94.8% | 99.6% | 82.5% | 74.1% | 16.5% | 76.1% | -8.41% (active) | -23% (active) | 101% | 97% | 100% | 99.5% | 95.6% | 106% | 90.6% | 97.6%
6 | Nc1ncc(C#Cc2cncc(NC(=O)c3cccc(C(F)(F)F)c3)c2)c2cccnc12 | 5.81% (active) | 81.6% | 50.4% | 33.7% | 84.8% | 55.1% | 68.6% | 62.8% | 48.5% | 36.8% | 37.7% | 60.7% | 47.5% | 52.9% | 25.6% | 67.3% | 40.4% | 84.6% | 27% | 66.1%
7 | CNC(=O)c1c(NC(=O)c2ccc(C(C)C)cc2)sc2c(CN(C)C)c(O)ccc12 | 90.2% | 90.2% | 99.4% | 64.5% | 86.8% | 66.6% | 85.1% | 58.9% | 56.7% | 72.4% | -9.94% (active) | 22.5% | 112% | 106% | 98.6% | 99.7% | 90.5% | 99.3% | 89.6% | 91.3%
8 | NC(=O)C1(N2CCCCC2)CCN(CCCC(=O)c2ccc(F)cc2)CC1 | 13.9% | 59.2% | 43.3% | 88.9% | 88.2% | 90.9% | 91.7% | 32.8% | 0.142% (active) | 26.8% | 11.4% | 29.5% | 51.1% | 72.7% | 59.8% | 30.8% | 62.6% | -14.7% (active) | -2.41% (active) | 100%
9 | CCC(C)C(N)C(=O)NNc1n[nH]c(=S)n1N (stereo not given) | 102% | 95.5% | 99.2% | 85.3% | 104% | 101% | 91% | 93.8% | 99.7% | 101% | 99.7% | 99.9% | 97.8% | 99.2% | 102% | 99.3% | 105% | 107% | 91.6% | 102%
10 | Cn1c(COC(=O)NCCn2ccnc2)nc2c(N3CCOCC3)nc(-c3ccccc3)nc21 | -69.6% (active) | -64.5% (active) | -90.3% (active) | -100% (active) | -83.3% (active) | -100% (active) | -94.2% (active) | -24.2% (active) | -17.9% (active) | -10.3% (active) | 1.63% (active) | -29.4% (active) | -12.9% (active) | -91% (active) | -87.8% (active) | 50.2% | -96% (active) | -89.7% (active) | -33% (active) | -1.95% (active)
11 | CC(=O)Nc1ccc(C(=O)Nc2cc(-c3ccccc3)ccc2N)cc1 | 73.8% | 71.4% | 84.2% | 48.7% | 59.5% | 54.8% | 47.5% | 83.9% | 80.1% | 64.8% | 39.4% | 83.6% | 54.9% | 60.5% | 76.7% | 67.9% | 94% | 75.2% | 92% | 42.9%
12 | CC(N)C(=O)NNc1n[nH]c(=S)n1N (stereo not given) | 105% | 93.9% | 102% | 83% | 108% | 108% | 93.9% | 94.8% | 102% | 107% | 103% | 104% | 100% | 92.9% | 105% | 109% | 98.8% | 97.6% | 88.2% | 99.9%
13 | O=C(Nc1cccc(Cl)c1)Oc1c(Br)c(Br)c(Br)c(Br)c1Br | 79% | 92.1% | 92.7% | 74.9% | 99.9% | 104% | 90.5% | 78.3% | 87.9% | 99.7% | 107% | 73.2% | 88.9% | 102% | 95.4% | 62.6% | 107% | 88.5% | 84.3% | 96.4%
14 | COc1ccc(C(=O)c2cc3c(N)c(C(=O)Nc4cccc5ccccc45)sc3nc2C)cc1 | 37.4% | 36% | 22.5% | 36.3% | 60.5% | 30.5% | 20.9% | -7.9% (active) | 8.02% (active) | 13.8% | -11.9% (active) | 5.61% (active) | -5.04% (active) | 39.9% | 37.2% | 32% | 23.8% | -7.2% (active) | 11.3% | 8.37% (active)
15 | CN1CCN(CCCNc2nccc(-c3c(-c4ccc(F)c(O)c4)nc4sccn34)n2)S1(=O)=O | -1.07% (active) | 106% | 85.1% | 110% | 133% | 82.4% | 95.5% | 134% | 76% | 82.5% | 58.1% | 87.4% | 96.1% | 131% | 133% | 91.8% | 98.5% | 116% | 97.2% | 99.5%
